In the assay the test system is Aedes aegypti neuropeptide Y-like receptor 7 (NPYLR7). Put plainly: agonists of mosquito NPYLR7 receptor, primary screen, cell-based, Aedes aegypti, calcium fluorescence, mosquito biting behavior (AID 1259423).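 Also: 0% = vehicle and 100% = reference agonist at the receptor.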 To be noted: HEK293T NPYLR7/Galpha15, GCaMP6s calcium fluorescence, at 10 µM, stronger effect = higher value.
The mark [1] stands for this setting: measured here: Max-Min RFU normalised activation.

Structures are written as SMILES. Several values for one entry are separate records, joined by “and”; a condition that tells them apart may be missing. Equal values may be shown once. Among all 270,000 compounds or so, about 410 (0.15%) were called active. Rule as the data show it: active = activation above about 40%; inactive = the rest, inconclusive results apart. For the sample, actives were picked, then their nearest neighbours and some compounds at random.

The text below walks through data of PubChem BioAssay AID1259423 (Fisher Drug Discovery Resource Center, 2018).

As for `CCOC(C)c1noc(CNC2(c3noc(CC)n3)CCCC2)n1` (stereo unspecified), the activation is 3.73% (inactive). The activation under setting [1] worked out at 1.21%.

Turning to `O=C1OCCN1Cc1nc(CCc2ccccc2)nn1-c1ccccn1`, the activation is -2.22% (inactive). In addition, the activation under setting [1] amounted to -8.03%.

Take `COc1ccc(-c2cccc(-c3nnc(C)s3)c2)c(OC)c1`: the activation is 2.95% (inactive). Also, the activation under setting [1] amounted to 1.01%.

As for `O=C(O)CCC(=O)Nc1nc2c(s1)CCCC2`, the activation was 1.28% (inactive). Under setting [1], the activation is -0.361%.

`CCOC(=O)Cc1csc(=Nc2ccc(OC)cc2)n1CCO`: the activation was -15.9% (inactive). Further, the activation under setting [1] was -20.5%.

With `Clc1cccc2ccc(CN3CCn4cncc4C3)nc12`, the activation was 133% (active). Besides, the activation under setting [1] is 113%.

In the case of `O=C1NC(c2ccc3c(c2)OCO3)C(C(=O)c2ccccc2)C(O)(C(F)(F)F)N1` (stereo unspecified), the activation is 42.8% (active). Under setting [1], the activation worked out at 72%.

`N#CC1C(=N)SC(=N)C(C#N)C1c1ccco1` (stereo unspecified): the activation is -5.34% (inactive). Moreover, the activation under setting [1] was -2.82%.

For the compound `C/C(=N/Nc1nc2c(s1)CCCC2)c1ccc(Cl)cc1`, the activation was 0.513% (inactive). The activation under setting [1] is 5.88%.

On to `CC1=C(C(=O)Nc2ccccc2)C(c2ccc3c(c2)OCO3)NC(=S)N1` (stereo unspecified), for which the activation was 4.23% (inactive). Moreover, the activation under setting [1] was found to be 8.09%.

As to `COc1ccc(N2C(=O)/C(=C\c3ccc(N(C)C)cc3)SC2=S)cc1`, the activation is -3.18% (inactive). Moreover, the activation under setting [1] was -7.36%.

Turning to `CC1CN(c2ccc(/C=C(\C#N)c3nc4ccccc4[nH]3)o2)CC(C)O1` (stereo unspecified), the activation was 81.4% (active). Besides, the activation under setting [1] is 110%.

For the compound `CCN1CCN(CC(O)COc2ccc(CN3CCc4ccccc4C3)cc2OC)CC1` (stereo unspecified), the activation was 3.88% (inactive). For the same compound, the activation under setting [1] was 3.04%.

`Cc1ccc(F)c(-n2nnnc2CSCC(=O)NC(C)(C)C)c1`: the activation is 1.4% (inactive). Moreover, the activation under setting [1] came out at 3.68%.

Regarding `CCC(CO)[n+]1c(C)cc(C=C2Sc3ccccc3N2CC)cc1C` (stereo unspecified), the activation is 56.5% (active). Further, the activation under setting [1] was determined as 44.4%.

On to `N#Cc1cc(Cl)c(Cl)cc1C#N`, for which the activation was 9.21% (inactive). Also, under setting [1], the activation is 8.51%.

On to `COc1cc(OC)c(OC)cc1/C=C1/SC(=S)NC1=O`, for which the activation is -3.39% (inactive). Also, under setting [1], the activation came out at -7.58%.

For the compound `Cc1nc2c(=O)n(CC(=O)Nc3ccc(F)cc3)nc(-c3ccc(F)cc3)c2s1`, the activation is -3.19% (inactive). For the same compound, the activation under setting [1] came to -5.39%.

For the compound `Cc1ccc(CN(Cc2ccc(F)cc2)C(=O)CNCCN2CCOCC2)s1`, the activation is 56.1% (active). For the same compound, the activation under setting [1] is 58%.

In the case of `O=c1[nH]c(=O)n(Cc2cccc(OC(F)F)c2)cc1Cl`, the activation is 0.422% (inactive) and -19.6% (inactive). The activation under setting [1] was -0.254% and -21%.

On to `O=C(Nc1cc(F)c(N2CCCC2)c(F)c1)C1Cc2ccccc2O1` (stereo unspecified), for which the activation was 2.58% (inactive). The activation under setting [1] stood at 0.532%.

As to `O=c1oc2c(CN3CC4CC(C3)c3cccc(=O)n3C4)c(O)ccc2cc1-c1nc2ccccc2s1` (stereo unspecified), the activation is 303% (active). Moreover, the activation under setting [1] is 372%.

As for `Cn1nc(C(=O)N2CCCC(COc3ccccc3F)C2)ccc1=O` (stereo unspecified), the activation is 11.1% (inactive). Moreover, the activation under setting [1] amounted to 4.67%.

For the compound `CN1CC2(CCCN(C(=O)c3cccc(Cn4cccn4)c3)CC2)OC1=O` (stereo unspecified), the activation is 33.4% (inactive). Besides, the activation under setting [1] turned out to be 15.5%.

Turning to `COc1ccc(CC(=O)OCc2ccc(COC(=O)Cc3ccc(OC)c(OC)c3)cc2)cc1OC`, the activation was -2.95% (inactive). In addition, the activation under setting [1] was -6.45%.

For `CC1(C)SC2C(NC(=O)COc3ccccc3)C(=O)N2C1C(=O)O` (stereo unspecified), the activation is -1.02% (inactive). Moreover, the activation under setting [1] worked out at -6.97%.

On to `CN(Cc1cc(-c2ccncc2)no1)Cc1cn[nH]c1-c1cccc(F)c1`, for which the activation was 1.92% (inactive). In addition, the activation under setting [1] was 4.35%.

For `C=CCN(Cc1csc(COc2ccc(C)c(C)c2)n1)C(=O)c1cccc(OC)c1`, the activation is -4.71% (inactive). Also, under setting [1], the activation is 3.47%.

With `O=C(NC1Cc2ccccc2C1)c1ccc(-c2cc(-c3cccc(C(F)(F)F)c3)n[nH]2)cc1`, the activation is 25.1% (inactive). Also, the activation under setting [1] was 16.8%.

For the compound `CC(C)CC(NC1CCN(C(=O)c2ccccc2)CC1)c1ncnn1C` (stereo unspecified), the activation is 8.96% (inactive). Also, the activation under setting [1] worked out at 6.07%.

For the compound `CCC(C)(NC(=O)C1Cc2ccccc2O1)c1nccs1` (stereo unspecified), the activation was -1.24% (inactive). Moreover, the activation under setting [1] was -2.94%.

As for `COC(=O)C1Cc2ccccc2CN1Cc1cccc(C(=O)N(C)C)c1` (stereo unspecified), the activation was 1.77% (inactive). Besides, under setting [1], the activation is -13.5%.

For `CCCn1nccc1C(=O)Nc1cc2c(C)cc(=O)oc2cc1C`, the activation is -4.21% (inactive). In addition, under setting [1], the activation is -5.15%.

As to `CCc1cc(=O)[nH]c(-n2nc(C)cc2NC(=O)C2c3ccccc3Oc3ccccc32)n1`, the activation is 10.2% (inactive). The activation under setting [1] was 5.92%.

Take `O=C(NCCCNC(=O)[C@H]1CCCN1C(=O)COc1ccc(Cl)cc1)c1ccc(F)cc1`: the activation is -0.263% (inactive). In addition, the activation under setting [1] turned out to be 6.73%.

Turning to `Brc1ccc2nc(-c3ccccc3)c(NC3CCCCC3)n2c1`, the activation was -4.85% (inactive). The activation under setting [1] was 5.22%.

On to `CC(=O)Oc1ccc(Cn2c(C)c(C(=O)NCc3ccc(C#N)cc3)sc2=O)cc1`, for which the activation is 53.2% (active). Also, under setting [1], the activation came to 43.3%.

As to `COc1ccc(C(=O)C=Cc2ccc(F)c(F)c2)cc1F`, the activation is 2.38% (inactive). The activation under setting [1] was -4.33%.

Turning to `Cc1nc2ccccc2c(=O)n1N=Cc1ccc(OCc2ccccc2)cc1`, the activation is -6.32% (inactive). Under setting [1], the activation was -12.4%.

On to `Cc1ccc(C2(c3noc(CN(C)Cc4ccc5ccccc5n4)n3)CCCC2)cc1`, for which the activation was 32.2% (inactive) and 4.89% (inactive). Further, under setting [1], the activation is 24.1% and 13.2%.

Consider `CCOC(=O)c1ccc2c(c1)nc(SCc1cccc(C(=O)OC)c1)n2Cc1cccc(F)c1`, for which the activation was -6.01% (inactive). Moreover, the activation under setting [1] is -4.5%.

`CCOC(=O)Nc1cc(=O)c2cc(C)ccc2o1`: the activation was 0.463% (inactive). Under setting [1], the activation is -6.18%.

Consider `COC(=O)C1=C(NC(=O)CSCc2ccccc2)CCS1`, for which the activation was -1% (inactive). The activation under setting [1] worked out at -1.58%.

In the case of `CC(C)c1ccc(C(=O)NCc2ccccc2CS(=O)(=O)N2CCOCC2)cc1`, the activation is -3.68% (inactive). Besides, the activation under setting [1] is -3.21%.

`CC[C@H]1CN(Cc2cc(Cl)cc(OC)c2OC)CC[C@@]1(C)O`: the activation was -5.14% (inactive). Further, the activation under setting [1] amounted to -11.2%.

On to `CCCc1nc(N2CCCN(c3ncccn3)CC2)c2cnn(C)c2n1`, for which the activation was -2.57% (inactive). In addition, the activation under setting [1] came out at -6.77%.

As to `COc1cc(/C=C2/C(=O)N(c3ccc(Cl)c(Cl)c3)N=C2C)cc(Br)c1O`, the activation was -1.16% (inactive). The activation under setting [1] is 5.59%.

Consider `CCc1nc2ccc(C(=O)N(C)Cc3ccco3)cn2c1N(C)CCC(C)C`, for which the activation is -5.57% (inactive). Further, under setting [1], the activation is -12.5%.

For `COCCCN1COc2ccc3c(c2C1)O/C(=C\c1cccc(OC)c1OC)C3=O`, the activation is 26.3% (inactive). In addition, the activation under setting [1] was found to be 20.7%.

`N#C/C(=C\c1ccc2noc(-c3ccccc3)c2c1)C(=O)Nc1ccccc1C#N`: the activation is 22.3% (inactive). For the same compound, under setting [1], the activation is 18.1%.

For `O=C(c1cnn(-c2ccccc2)n1)N1CCCC(COCc2ccccc2)C1` (stereo unspecified), the activation is 97.3% (active). Also, under setting [1], the activation came out at 92.7%.

With `Cc1cnccc1N1CCCN(C(=O)[C@H](N)CC(C)C)CC1`, the activation was 8.21% (inactive). In addition, the activation under setting [1] was 7.83%.

For the compound `CCCCNC(=O)c1c(C)c(C(=O)OCC)n(C)c1C`, the activation was -1.79% (inactive). Further, the activation under setting [1] was 26.8%.
